Data taken from PubChem BioAssay AID2546 (National Center for Advancing Translational Sciences (NCATS), 2010).
Among all 310,000 compounds or so, about 11,000 (3.5%) were called active. About 8% were inconclusive and are not listed. The call rests on the fitted dose curve; in most records, active means well fitted inhibition curve with a large enough effect; inconclusive means small, poorly fitted or top-dose-only effect, or effect the other way; inactive means flat fitted curve, though single readings scatter. Shown is part of a subset that was picked to be rich in actives. Entries that show only a call come without a potency.

assay: VP16 counterscreen qHTS for inhibitors of ROR gamma transcriptional activity; settings: Drosophila S2 Gal4-VP16 UAS-luciferase, luminescence, 20 h; series mostly up to 53.6 µM;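 further: Gal4-VP16 expression switched on by copper sulfate through the metallothionein promoter; nearly all actives have a fitted effect of over 50% in size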
Excerpt: NIH Molecular Libraries Probe Production Network [MLPCN]
NIH Chemical Genomics Center [NCGC]
Assay Provider: Dan Littman, New York University
The retinoic acid-related orphan receptor (ROR) gamma is a transcription factor that has a central role in the differentiation of Th17 cells, a subset of T helper cells that secrete the inflammatory cytokines IL-17, IL-17F, and IL-22. Th17 cells have been implicated in graft versus host disease, autoimmune disease and asthma. ROR gamma is induced in naive T helper cells in the presence of TGF-beta combined with IL-6, IL-21, or IL-23, and thereafter directs the expression of the Th17 lineage cytokines. To identify nonspecific inhibitors, a Drosophila Schneider cell line was stably transfected with two vectors: a gene expressing a fusion of the Gal4 DNA binding domain and VP16 transactivation domain under the control of the metallothionine promoter and a Photinus luciferase reporter regulated by the Gal4 binding site enhancer, UAS. […] Small molecule inhibitors that inhibit components common to the RORgt and VP16 assays, such as the Gal4 DNA binding domain or the UAS luciferase reporter, will be active in both assays and thus scored as nonspecific.
For screening, 600 cells in 4 uL/well were dispensed into white solid 1536-well plates (Grenier) using a solenoid-based dispenser. Following transfer of 23 nL compound or DMSO vehicle by a pin tool, the plates were incubated 1 hr at ambient temperature, and 1 uL/well copper sulfate (700 uM final concentration) was added. The plates were centrifuged 15 s at 1000 RPM and incubated 20 hr at ambient temperature. After addition of 1.5 uL Photinus luciferase detection reagent, the plates were incubated 10 min at ambient temperature and then read by a ViewLux (Perkin Elmer) to detect luminescence.
Potency means the concentration at half of the fitted maximal effect.

Row | Structure (SMILES) | Potency
1 | CCC1CCCCN1C(=S)Nc1ccc(S(=O)(=O)Nc2ncccn2)cc1 (stereo not drawn) | inactive
2 | O=C(Nc1ccccc1C(=O)NCC1CCCO1)c1ccccc1F (stereo not drawn) | inactive
3 | S=C(NCc1ccc(Cl)cc1)NC12CC3CC(CC(C3)C1)C2 | 3.16 µM (active)
4 | CCc1nccn1CCC(=O)N1CCCC(N2CCN(c3ccccc3F)CC2)C1 (stereo not drawn) | inactive
5 | C/C(=N\NC(=O)c1ccccc1F)c1ccccn1 | 1.12 µM (active)
6 | Cc1c(CCC(=O)N[C@@H](CC(C)C)C(=O)O)c(=O)oc2c(C)c3oc4c(c3cc12)CCCC4 | inactive
7 | COc1cccc(CN2CCN(Cc3ccc4cccc(F)c4n3)CC2CCO)c1 (stereo not drawn) | inactive
8 | C=CCOc1ccc(/C=C2/C(=O)ON=C2C)cc1OCC | inactive
9 | CN(C)c1ccc(-n2cccc2/C=N/n2cnnc2)cc1 | 14.1 µM (active)
10 | O=C(O)c1ccccc1CSc1nc2ccccc2s1 | inactive
11 | O=C1c2ccccc2C(=O)N1CCOc1ccc(F)cc1 | inactive
12 | Cc1cc(C)nc(S/C=C/C(=O)c2ccccc2)n1 | 3.55 µM (active)
13 | CC1CCN(c2ccc(S(=O)(=O)Nc3cc(C(=O)O)cc(C(=O)O)c3)cc2[N+](=O)[O-])CC1 | inactive
14 | CC(=O)N(C)c1ccc(NC(=O)Nc2cccc3ccccc23)cc1 | inactive
15 | CCCn1c(NC(=O)C23CC4CC(CC(O)(C4)C2)C3)nc2ccccc21 | 5.62 µM (active)
16 | C/[N+]([O-])=C\c1ccc([N+](=O)[O-])o1 | inactive
17 | Cc1ccc(-n2nc3c(=O)n(C(C)C(=O)NCc4ccc5c(c4)OCO5)nc(C)c3c2C)cc1 (stereo not drawn) | inactive
18 | CCOc1ccc(/C=N\NC(=O)c2c(C)nc3cc(C)ccn23)cc1 | inactive
19 | COc1ccc(/C=N/OCc2ccccc2C#N)c(OC)c1 | inactive
20 | CSCCC(NS(=O)(=O)c1ccc(C)cc1)C(=O)NCCc1c[nH]c2ccccc12 (stereo not drawn) | inactive
21 | COc1ccc(Oc2c(Cl)cnn(-c3ccccc3)c2=O)cc1 | inactive
22 | CC1CCCC(C)N1C(=O)CSc1nnnn1C1CCCC1 (stereo not drawn) | inactive
23 | Cc1ccc(/C=C2/SC(=S)N(CCC(=O)NCCCN3CCOCC3)C2=O)cc1 | inactive
24 | CC(Cc1cccs1)N(Cc1ccc(Cl)cc1)C(=O)c1ccncc1 (stereo not drawn) | inactive
25 | Cc1onc(-c2ccccc2)c1C(=O)Nc1ccccc1C#N | inactive
26 | COc1cccc(CNC(=O)C2CCCN(c3ncnc4c3nc3n4CCCCC3)C2)c1 (stereo not drawn) | inactive
27 | O=C1C=CC(=O)N1c1ccc(N2CCCCC2)cc1 | 8.91 µM (active)

Row | Structure (SMILES) | Potency
28 | CC1(C)Cc2c(sc(NC(=O)C(=O)NCC3CCCO3)c2C(=O)O)CO1 (stereo not drawn) | inactive
29 | COc1ccccc1CNC(=O)c1ccc(N(C)S(=O)(=O)c2ccc(C)cc2)cc1 | inactive
30 | CC1CCN(CC(=O)Nc2nccs2)CC1 | inactive
31 | COc1ccc(C(=O)Nc2ncc3c(n2)-c2ccccc2CC3)cc1 | inactive
32 | Cc1ccccc1NC(=O)CSc1ccc2nnc(-c3ccccn3)n2n1 | inactive
33 | CC(=O)Oc1ccc(-c2cccc(C(=O)N3CCCCC3)c2)cc1 | inactive
34 | COc1cc(C(=O)NC(=S)NCc2ccco2)cc(OC)c1OC | 6.31 µM (active)
35 | CCn1c(=O)cc(OCC(=O)NCCCN2CCN(c3cccc(Cl)c3)CC2)c2ccccc21 | inactive
36 | COC(=O)Cc1ccc(OCC(=O)Nc2ccc(OC(F)(F)F)cc2)cc1 | inactive
37 | CN(C)CCSc1nc(N)c2c3c(sc2n1)COC(C)(C)C3 | inactive
38 | c1ccc2c(Nc3ccncc3)nc(-c3ccc4c(c3)OCO4)nc2c1 | 17.8 µM (active)
39 | COc1ccc(N(CC(=O)NCc2ccc(F)cc2)C(=O)CCC(=O)Nc2nccs2)cc1 | inactive
40 | CC(=O)N1CCCc2cc(S(=O)(=O)N3CCCC(C(=O)N4CCN(c5cccc(Cl)c5)CC4)C3)ccc21 (stereo not drawn) | 3.98 µM (active)
41 | COC(=O)C(C)Sc1nc2c(c(=O)n(C)c(=O)n2C)n1Cc1cccc(C)c1 (stereo not drawn) | inactive
42 | C=CCn1c(=S)sc2c(=O)[nH]c(C)nc21 | inactive
43 | COC(=O)c1ccc2c(C(C)(C)O)c(C(C)(C)O)[nH]c2c1 | inactive
44 | O=C(Cn1c(NCCO)nc2ccccc21)c1ccc(Cl)cc1Cl | inactive
45 | Cc1ccc(-c2csc(-c3c[nH]c4ccccc34)n2)cc1 | inactive
46 | Cc1onc(-c2ccccc2)c1C(=O)NNC(=S)NC(=O)c1ccc(F)cc1 | 2 µM (active)
47 | CC(C)[C@H](NC(=O)N1CCn2c1nc1ccccc12)C(=O)NCCc1ccccc1 | inactive
48 | Cc1ccn(CC(=O)N2N=C(C(F)F)CC2(O)C(F)F)n1 (stereo not drawn) | inactive
49 | COC(=O)C1=CN(c2ccc(F)c(F)c2)C=C(C(=O)OC)C1c1ccc([N+](=O)[O-])cc1 | inactive
50 | CCn1c(=S)sc2c(=O)n(CC(=O)Nc3cccc(Br)c3)c(C)nc21 | inactive
51 | CN(CCOc1ccc(CC2SC(=O)NC2=O)cc1)c1ccccn1 (stereo not drawn) | inactive
52 | Cc1c(CC(=O)NCC(=O)NCC(=O)O)c(=O)oc2cc3oc4c(c3cc12)CCCC4 | inactive
53 | Cc1[nH]c(C)c(S(=O)(=O)N2CCN(c3cccc(C(F)(F)F)c3)CC2)c1C(=O)N1CCCC1 | inactive
